Structures are written as SMILES. Compounds without any hit were thinned out: in the full panel of roughly 83,000, 20% have a hit.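 Plates (96-well) were seeded with cells, treated with compound at one concentration, and incubated for 48 hours before percent growth was determined.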 A number with no mark means an inactive call. Calls of active or inactive are those of the source. How the source made its calls: active means growth percent below 10; inactive means the rest.

The test system of the first experiment is HT29 colon. As to the kind of experiment: NCI-60 one-dose screen, 48 h (100 = growth as untreated, 0 = no growth, -100 = all killed). The note with it: 10 µM.
For `C=C(C(=O)c1ccccc1)C(NC(C)(C)C)c1ccccc1` (stereo not drawn), the growth is -26.1% (active).

In the case of `O=c1c2ccccc2nc(SCCN2CCCCC2)n1CCc1ccccc1`, the growth was 30.1%.

As for `N=c1c2c(-c3ccccc3)c(-c3ccccc3)n(Cc3ccccc3)c2ncn1CCCO`, the growth is 0.266% (active).

Turning to `COc1cc(/C=C2\Oc3cc(OCC(=O)c4ccccc4)ccc3C2=O)cc(OC)c1OC`, the growth was 112%.

Turning to `Cc1ccc(NC(=O)CSc2nc3ccccc3c(=O)n2CCc2ccccc2)c(C(=O)O)c1`, the growth was 111%.

On to `O=C(Nc1nc2ccc(F)cc2s1)c1cc(-c2ccc(F)cc2)n2nc(-c3ccccc3)cc2n1`, for which the growth is 92.7%.

In the case of `CN1CCCNc2c(c(=O)c2=O)NCCCN(C)CCCNc2c(c(=O)c2=O)NCCCN(C)CCCNc2c(c(=O)c2=O)NCCCN(C)CCCNc2c(c(=O)c2=O)NCCCN(C)CCCNc2c(c(=O)c2=O)NCCCN(C)CCCNc2c(c(=O)c2=O)NCCCN(C)CCCNc2c(c(=O)c2=O)NCCC1`, the growth is 59.3%.

With `CCN1CCC2(CC1)OC(c1ccccc1)C(c1ccccc1)O2` (stereo not drawn), the growth was 96%.

Regarding `O=C(O)c1ccc(Cl)cc1Nc1ccc(F)cc1`, the growth is 101%.

Take `CCCCCC(=O)c1ccc(OCCCN2CCN(C(=O)OCC)CC2)cc1`: the growth was 102%.

On to `COc1ccc(NC(=O)CSc2nc3ccccc3c(=O)n2CCc2ccccc2)cc1`, for which the growth is 110%.

For the molecule `COc1ccc(-c2nnc(-c3c(-c4ccccc4)nc4ncccn34)o2)cc1OC`, the growth was 102%.

Consider `COc1ccc2nc3cc(Cl)ccc3c(NCCNCC(C)O)c2c1` (stereo not drawn), for which the growth was -37.7% (active).

For `CC(C)(C)NC/C(=C\c1ccccc1)C(=O)c1ccccc1`, the growth was -46.1% (active).

For the molecule `COc1ccc(-c2ccc3cc(C(=O)Nc4ccc(O)c(C(=O)/C=C/c5cc(OC)c(OC)c(OC)c5)c4)ccc3c2)cc1`, the growth was 95.3%.

Consider `CCCCN(CCCC)c1cc(C(=O)CCCCCN)c2ccccc2n1`, for which the growth is -38% (active).

For the molecule `COc1ccc(NC(=O)Cc2nc3nc4sc(C)c(C)c4c(=O)n3[nH]2)cc1`, the growth is 94.1%.

As for `COc1cc(-c2nc(-c3nnc(-c4ccc(F)c(Cl)c4)o3)c3ccccn23)cc(OC)c1OC`, the growth was 15.2%.

Take `NC(=O)SCC(=O)Nc1ccc(S(N)(=O)=O)cc1`: the growth is 107%.

As for `Nc1nccc(Nc2ccccc2)n1`, the growth is 121%.

For the molecule `Oc1[nH]c2cc(Cl)ccc2c1/C=c1/ccc2c(c1)N=C(c1cc(F)cc(F)c1)N=2`, the growth is 3.28% (active).

Turning to `c1ccc2c(c1)oc1c3cccnc3ccc21`, the growth was 95.8%.

On to `COc1ccc2c(c1)sc1nc(-c3ccccc3)c(-c3ccsc3)n12`, for which the growth is -5.75% (active).

On to `CSc1cc(SC)ncn1`, for which the growth is 97.3%.

`COc1ccc2c(c1)sc1nc(-c3ccccc3)c(-c3ccc(O)c(OC)c3)n12`: the growth is 21.5%.

As for `CCCCCCCCCCCCCC[n+]1ccc(C(N)=O)cc1`, the growth was -28.2% (active).

For the molecule `CN1c2ccccc2[C@]2(Cc3ccccc3)Cc3ccccc3N[C@H]12`, the growth was 86.9%.

Regarding `CCN(CC)CCSCCCNc1c2ccc(Cl)cc2nc2ccc(OC)cc12`, the growth was -58.1% (active).

For `CC(=O)c1cc(Br)ccc1O`, the growth was 116%.

Regarding `COc1ccc(-c2nc3sccn3c2-c2nc3c([nH]2)C(=O)c2ccccc2C3=O)cc1`, the growth is 96.2%.

For the molecule `N=C1c2nc3n(c2C(=O)c2nc4n(c21)CCCC4)CCCC3`, the growth was -13.7% (active).

With `COc1ccc(-c2nc3ccccn3c2-c2nnc(-c3cc(OC)c(OC)c(OC)c3)o2)cc1`, the growth was 70.4%.

Turning to `CCN(CC)CCOc1nc2ccc(OC)cc2c2c1-c1ccc(OC)cc1C2=O`, the growth is -61.4% (active).

For the molecule `CCCCCCCCN(CCCCCCCC)CCCCCCCCCN1CCCc2cc(OC)ccc21`, the growth is 84.8%.

Consider `COc1ccc2c(c1)C(=O)c1c-2c(OCCN(C)C)nc2cc(OC)c(OC)cc12`, for which the growth is 30.1%.

As to `COc1ccc(/C(=C2\O[C@@H]([C@H]3COC(C)(C)O3)[C@H]3OC(C)(C)O[C@@H]23)c2cc(OC)c(OC)c(OC)c2)cc1O`, the growth is 107%.

Consider `Nc1ccn(C2CC(O)C(CO)O2)c(=O)n1` (stereo not drawn), for which the growth was 110%.

As for `CC(C)=CCc1ccc(O)c(=O)cc1C(C)C`, the growth is 28.5%.

Consider `COc1cc(NC(=O)CSc2nc3ccccc3c(=O)n2CCc2ccccc2)cc(OC)c1OC`, for which the growth was 15.4%.

The test system of another experiment is SNB-75 CNS. Described as above. The note with it: 10 µM.
On to `C=C(C(=O)c1ccccc1)C(NC(C)(C)C)c1ccccc1` (stereo not drawn), for which the growth was 53.6%.

Take `O=c1c2ccccc2nc(SCCN2CCCCC2)n1CCc1ccccc1`: the growth was 87%.

As to `N=c1c2c(-c3ccccc3)c(-c3ccccc3)n(Cc3ccccc3)c2ncn1CCCO`, the growth was 39.7%.

As to `COc1cc(/C=C2\Oc3cc(OCC(=O)c4ccccc4)ccc3C2=O)cc(OC)c1OC`, the growth was 104%.

For `Cc1ccc(NC(=O)CSc2nc3ccccc3c(=O)n2CCc2ccccc2)c(C(=O)O)c1`, the growth is 84.3%.

Consider `O=C(Nc1nc2ccc(F)cc2s1)c1cc(-c2ccc(F)cc2)n2nc(-c3ccccc3)cc2n1`, for which the growth was 70.7%.

Regarding `CN1CCCNc2c(c(=O)c2=O)NCCCN(C)CCCNc2c(c(=O)c2=O)NCCCN(C)CCCNc2c(c(=O)c2=O)NCCCN(C)CCCNc2c(c(=O)c2=O)NCCCN(C)CCCNc2c(c(=O)c2=O)NCCCN(C)CCCNc2c(c(=O)c2=O)NCCCN(C)CCCNc2c(c(=O)c2=O)NCCC1`, the growth is 84.3%.

Turning to `CCN1CCC2(CC1)OC(c1ccccc1)C(c1ccccc1)O2` (stereo not drawn), the growth was 88.2%.

Take `O=C(O)c1ccc(Cl)cc1Nc1ccc(F)cc1`: the growth is 83.6%.

As to `CCCCCC(=O)c1ccc(OCCCN2CCN(C(=O)OCC)CC2)cc1`, the growth was 102%.

As to `COc1ccc(NC(=O)CSc2nc3ccccc3c(=O)n2CCc2ccccc2)cc1`, the growth is 28.7%.

For the molecule `COc1ccc(-c2nnc(-c3c(-c4ccccc4)nc4ncccn34)o2)cc1OC`, the growth was 74.1%.

In the case of `COc1ccc2nc3cc(Cl)ccc3c(NCCNCC(C)O)c2c1` (stereo not drawn), the growth is 63.7%.

`CC(C)(C)NC/C(=C\c1ccccc1)C(=O)c1ccccc1`: the growth was 26.9%.

Take `COc1ccc(-c2ccc3cc(C(=O)Nc4ccc(O)c(C(=O)/C=C/c5cc(OC)c(OC)c(OC)c5)c4)ccc3c2)cc1`: the growth is 94%.

Regarding `CCCCN(CCCC)c1cc(C(=O)CCCCCN)c2ccccc2n1`, the growth is 105%.

Regarding `COc1ccc(NC(=O)Cc2nc3nc4sc(C)c(C)c4c(=O)n3[nH]2)cc1`, the growth is 101%.

On to `COc1cc(-c2nc(-c3nnc(-c4ccc(F)c(Cl)c4)o3)c3ccccn23)cc(OC)c1OC`, for which the growth was 3.25% (active).

`NC(=O)SCC(=O)Nc1ccc(S(N)(=O)=O)cc1`: the growth was 96.3%.

In the case of `Nc1nccc(Nc2ccccc2)n1`, the growth was 90.9%.

In the case of `Oc1[nH]c2cc(Cl)ccc2c1/C=c1/ccc2c(c1)N=C(c1cc(F)cc(F)c1)N=2`, the growth is -21.5% (active).

With `c1ccc2c(c1)oc1c3cccnc3ccc21`, the growth is 70.1%.

For the molecule `COc1ccc2c(c1)sc1nc(-c3ccccc3)c(-c3ccsc3)n12`, the growth is 6.18% (active).

In the case of `CSc1cc(SC)ncn1`, the growth is 94.2%.

As to `COc1ccc2c(c1)sc1nc(-c3ccccc3)c(-c3ccc(O)c(OC)c3)n12`, the growth is 77.6%.

Consider `CCCCCCCCCCCCCC[n+]1ccc(C(N)=O)cc1`, for which the growth is -24.8% (active).

In the case of `CN1c2ccccc2[C@]2(Cc3ccccc3)Cc3ccccc3N[C@H]12`, the growth was 89.6%.

As to `CCN(CC)CCSCCCNc1c2ccc(Cl)cc2nc2ccc(OC)cc12`, the growth was -97.8% (active).

For the molecule `CC(=O)c1cc(Br)ccc1O`, the growth was 106%.

Regarding `COc1ccc(-c2nc3sccn3c2-c2nc3c([nH]2)C(=O)c2ccccc2C3=O)cc1`, the growth is 81.7%.

With `N=C1c2nc3n(c2C(=O)c2nc4n(c21)CCCC4)CCCC3`, the growth was -97% (active).

Consider `COc1ccc(-c2nc3ccccn3c2-c2nnc(-c3cc(OC)c(OC)c(OC)c3)o2)cc1`, for which the growth is 59.9%.

Turning to `CCN(CC)CCOc1nc2ccc(OC)cc2c2c1-c1ccc(OC)cc1C2=O`, the growth was -1.45% (active).

Take `CCCCCCCCN(CCCCCCCC)CCCCCCCCCN1CCCc2cc(OC)ccc21`: the growth is 84.5%.

Take `COc1ccc2c(c1)C(=O)c1c-2c(OCCN(C)C)nc2cc(OC)c(OC)cc12`: the growth is 51.7%.

Consider `COc1ccc(/C(=C2\O[C@@H]([C@H]3COC(C)(C)O3)[C@H]3OC(C)(C)O[C@@H]23)c2cc(OC)c(OC)c(OC)c2)cc1O`, for which the growth was 6.11% (active).

For `Nc1ccn(C2CC(O)C(CO)O2)c(=O)n1` (stereo not drawn), the growth is 97.5%.

As to `CC(C)=CCc1ccc(O)c(=O)cc1C(C)C`, the growth was 12.7%.

For the molecule `COc1cc(NC(=O)CSc2nc3ccccc3c(=O)n2CCc2ccccc2)cc(OC)c1OC`, the growth was -26.7% (active).

Source of the values: PubChem BioAssay (NCI).
